Only some compounds are listed: those with a hit (about 3.1% of all), similar ones and a draw of the others.
CASP6 VEID inh = human caspase-6 inhibitors, primary screen, biochemical, VEID-R110 fluorescence, single point, set 2 | AID 686996, 2013 | hit rate 0.53% among 350,000 | inhibition, % at 12.5 µM | purified caspase-6, Z-VEID-R110 cleavage fluorescence | P55212;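 active = mean inhibition across replicates at least about 35%, with every replicate also reaching that limit, limit read from the data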
SIRT5 inh = SIRT5 desuccinylase inhibitors, primary screen, biochemical, fluorescence imaging, single point, set 5; NAD-dependent protein deacylase sirtuin-5, mitochondrial (Homo sapiens), Q9NXA8; Purified SirT5, succinyl-peptide AMC, trypsin-coupled fluorescence; inhibition, % at 15 µM; hit rate 1.1% among 330,000; AID 652115, 2013; in the data active = inhibition above about 15%
FGF22 binding = binders of human FGF22 protein, primary screen, FGF22 synaptogenesis inhibitor project, biophysical, thermal shift, single point; activity (Tm shift, normalised), % at 9.99 µM; recombinant FGF22 thermal shift, SYPRO orange fluorescence; percent of sucrose octasulfate shift, DMSO zero; Fibroblast growth factor 22 (Homo sapiens), Q9HCT0; hit rate 1.5% among 340,000;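 active = mean Tm shift, scaled 0 neutral to 100 positive control, at about 1.3% or above, every replicate too, limit read from the data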
ERAP1 inh = human ERAP1 aminopeptidase inhibitors, primary screen, biochemical, single point, plate reader; AID 652197, 2013; Endoplasmic reticulum aminopeptidase 1 (Homo sapiens), Q9NZ08; hit rate 0.15% among 340,000; recombinant ERAP1, Leu-AMC fluorescence, 60 min; inhibition, % at 10.7 µM;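 active = mean replicate inhibition of at least 30%, or all replicates individually reaching that 30% level; inactive = mean below 30% and not every replicate reaching it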
A number is an active result; i = inactive; nt = not tested or not shown.

SMILES | CASP6 VEID inh | SIRT5 inh | FGF22 binding | ERAP1 inh
CCC1(C)Cc2c(C#N)c(N)n(-c3ccccc3)c(=S)c2CO1 (stereo not given) | 36 | i | i | i
CO[C@H]1CN(C)C(=O)c2cc(NC(=O)CC(F)(F)F)ccc2OC[C@@H](C)NC[C@@H]1C | i | i | nt | i
CC(C)NC(=O)Nc1ccc2c(c1)C(=O)N([C@H](C)CO)C[C@@H](C)[C@@H](CN(C)C)O2 | i | i | i | i
O=C(O)CCn1ncc2ccccc2c1=O | i | i | 43 | i
CCn1c(C)nc2cc(C(=O)NNC(=O)Nc3ccc(Cl)c(Cl)c3)ccc21 | nt | 17.7 | i | i
COc1ccc(-c2ccc([C@@H]3[C@@H](CO)N4C(=O)CN(Cc5ccc(F)cc5)C[C@H]34)cc2)cc1 | i | i | nt | i
Cc1ccccc1S(=O)(=O)N1CCCCN2[C@H](CO)[C@@H](c3ccc(-c4ccccc4)cc3)[C@H]2C1 | i | 19 | i | i
O=C(O)CN1C(=O)/C(=C\c2cc(Br)ccc2OCc2ccccc2F)SC1=S | 38 | i | i | i
C[C@@H]1CN([C@H](C)CO)C(=O)c2cc(NC(=O)Cc3cn(C)c4ccccc34)ccc2O[C@H]1CN(C)Cc1ccc(C(=O)Nc2ccccc2N)cc1 | i | nt | i | i
O=C(COc1ccccc1)Nc1ccc(NC(=O)c2ccco2)cc1 | i | i | 44.3 | i
COC(c1ccccc1)c1nnc(CCC(=O)N2CCCCCCC2)o1 (stereo not given) | i | i | 44 | i
O=C(C[C@H]1CC[C@@H](NS(=O)(=O)c2ccc(F)cc2)[C@H](CO)O1)NCc1ccncn1 | i | i | i | i
COc1cccc(C(=O)NCCN2CCN(c3ccccc3)CC2)c1 | i | i | i | i
COc1ccc2c(CN3CCCC3)cc(=O)oc2c1 | i | 19 | i | i
O=C(NC1CCCC1)N1CCCCN2[C@H](CO)[C@@H](c3ccc(/C=C/c4ccccc4)cc3)[C@@H]2C1 | i | i | i | i
C[C@H](CO)N1C[C@H](C)[C@@H](CN(C)S(=O)(=O)c2ccc(F)cc2)Oc2cc(C3=CCCCC3)ccc2S1(=O)=O | i | 19 | i | i
O=C(C[C@H]1CC[C@@H](NC(=O)Nc2cc(F)ccc2F)[C@H](CO)O1)NCc1ccncn1 | i | i | i | i
CCOc1ccc2nc(NC(=O)CS(=O)(=O)c3ccc(C)cc3)sc2c1 | i | 31.6 | nt | i
O=C(C[C@@H]1C=C[C@H](NC(=O)c2cccnc2)[C@@H](CO)O1)NCc1ccncn1 | i | i | nt | i
O=C(N/N=C/c1ccc([N+](=O)[O-])o1)c1ccccc1NS(=O)(=O)c1cccs1 | 40 | i | i | nt
COc1cc(C(=O)OCC(=O)N2CCCC2=O)cc(OC)c1C | 37 | i | i | i
C[C@@H]1CN([C@H](C)CO)C(=O)c2cc(NC(=O)CCCN(C)C)ccc2O[C@@H](C)CCCCO[C@H]1CN(C)C(=O)Nc1cccc2ccccc12 | i | i | i | i
C[C@](N)(Cc1ccc(O)c(O)c1)C(=O)O | 87.1 | i | i | i
Cc1ccc(C(=O)Nc2ccccc2-c2ccccc2)cc1[N+](=O)[O-] | i | i | i | i
COc1ccccc1-c1cc(C(=O)NC(C)C)no1 | i | 21.9 | i | i
SMILES | CASP6 VEID inh | SIRT5 inh | FGF22 binding | ERAP1 inh
COC(=O)C[C@@H]1C[C@@H]2c3cc(NC(=O)C4CCC4)ccc3O[C@@H]2[C@@H](CO)O1 | i | i | i | i
O=C(O)c1cc(=O)n(Cc2ccccc2)c(=O)[nH]1 | i | i | i | i
C[C@H]1CN([C@@H](C)CO)C(=O)c2cccc(NC(=O)Nc3cccc4ccccc34)c2O[C@H]1CN(C)S(C)(=O)=O | i | i | nt | i
CCCN(C)C[C@H]1OCc2cn(nn2)CCCC(=O)N([C@H](C)CO)C[C@H]1C | i | i | i | i
COc1ccc(CNC(=O)CN2C(=O)C3C4C=CC(C4)C3C2=O)cc1 (stereo not given) | i | 109.3 | i | i
COc1ccc(S(=O)(=O)Nc2ccc3c(c2)C(=O)N([C@H](C)CO)C[C@@H](C)[C@@H](CN(C)S(=O)(=O)c2ccccc2)OCCCC[C@@H](C)O3)cc1 | i | 24 | i | i
CC(C)NC(=O)Nc1ccc2c(c1)C(=O)N([C@H](C)CO)C[C@H](C)[C@@H](CN(C)C(=O)NC(C)C)OCCCC[C@H](C)O2 | i | i | i | i
N=C1/C(=C/c2ccc(Br)o2)C(=O)N=C2SC(CC(=O)N3CCCC3)=NN12 | i | 26 | i | i
COc1ccc2c3c([nH]c2c1)[C@@H](CO)N(Cc1ccccn1)CC31CN(C(=O)c2ccccn2)C1 | nt | nt | i | nt
C[C@H]1CN([C@@H](C)CO)S(=O)(=O)c2ccc(-c3cccc(F)c3)cc2O[C@@H]1CN(C)C(=O)Nc1cc(F)ccc1F | i | 18.7 | i | i

Source: PubChem BioAssay (Broad Institute)
